According to the supplement of paper PMC7530171:
Counter-ions that a name gives are not always drawn. ± gives the standard deviation.

Tested on: THP-1
Assay: THP-1 cell loss relative to DMSO control; higher = more host cell loss (toxicity); extreme values may be limits of the assay
Conditions: 10 µM; 4 days; infection: M. tuberculosis H37Rv
Method: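 OICR kinase inhibitor library screened in duplicate at 10 uM against M. tuberculosis-infected THP-1 macrophages, 4 days at 37 C. THP-1 cell loss (cytotoxicity or loss of adherence) was quantified from Hoechst-stained nuclei counts by high-content imaging and normalised to the 1% DMSO control; 100 = complete loss of host cells.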

SMILES	THP-1 cell loss
CC(C)n1nc(-c2cc3cc(O)ccc3[nH]2)c2c(N)ncnc21	92.9 ± 10%
O=C(NC[C@H](O)CO)c1ccncc1Nc1ccc(I)cc1F	100%
c1ccc(-c2[nH]ncc2-c2ccnc3ccccc23)nc1	0%
O=C(NOC[C@H](O)CO)c1ccc(F)c(F)c1Nc1ccc(I)cc1F	100%
O=C(NOCC1CC1)c1ccc(F)c(F)c1Nc1ccc(I)cc1Cl	100%
Cc1cc(C(=O)N2CCN(c3cccc(Cl)c3)CC2)n(-c2ccccc2)n1	23.2 ± 25%
Cn1c(=O)c(Oc2ccc(F)cc2F)cc2cnc(NC3CCOCC3)nc21	17.2 ± 6.1%
N#CCc1ccc(Nc2nc(Nc3cc(C4CCC4)[nH]n3)c3ccccc3n2)cc1	100%
CNC(=O)c1ccccc1Sc1ccc2c(/C=C/c3ccccn3)n[nH]c2c1 [Axitinib]	14.9 ± 11%
CN1C(=O)C(Cc2c[nH]c3ccccc23)NC1=S (stereo unspecified) [Necrostatin-1]	2.6 ± 3.7%
O=c1oc2c(O)c(O)cc3c(=O)oc4c(O)c(O)cc1c4c23 [Ellagic acid]	5.06 ± 7.2%
O=C1NC(=O)/C(=C/c2ccc(-c3ccc(F)cc3O)o2)S1	39.7 ± 23%
NC(=O)c1ccc2nc(-c3ccc(Oc4ccc(Cl)cc4)cc3)[nH]c2c1 [Chk2 Inhibitor II]	48.8 ± 4.4%
Cc1cccc(-c2nn(C(=S)Nc3ccccc3)cc2-c2ccnc3ccccc23)n1	2.37 ± 3.4%
Cc1cc(Nc2cc(N3CCN(C)CC3)nc(/C=C/c3ccccc3)n2)n[nH]1	70.7 ± 19%
CCN(CC)CC1CCN(c2ncc3ncnc(Nc4ccc(F)c(Cl)c4)c3n2)CC1 [BIBU 1361 dihydrochloride]	100%
COc1cc2c(Oc3ccc(NC(=O)C4(C(=O)Nc5ccc(F)cc5)CC4)cc3F)ccnc2cc1OCCCN1CCOCC1	100%
COc1cc2c(cc1OC)-c1[nH]nc(Nc3cccc(F)c3)c1C2	27.5 ± 16%

SMILES	THP-1 cell loss
O=C1C(Cl)=C(NCCN2CCOCC2)C(=O)c2ncccc21	93.7 ± 8.8%
CO[C@H]1C[C@@H]2CC[C@@H](C)[C@@](O)(O2)C(=O)C(=O)N2CCCC[C@H]2C(=O)O[C@H]([C@H](C)C[C@@H]2CC[C@@H](O)[C@H](OC)C2)CC(=O)[C@H](C)/C=C(\C)[C@@H](O)[C@@H](OC)C(=O)[C@H](C)C[C@H](C)/C=C/C=C/C=C/1C [Rapamycin]	33.4 ± 6.3%
Cc1cn(-c2cc(NC(=O)c3ccc(C)c(Nc4nccc(-c5cccnc5)n4)c3)cc(C(F)(F)F)c2)cn1 [Nilotinib]	75.3 ± 35%
CCN(CCO)CCCOc1ccc2c(Nc3cc(CC(=O)Nc4cccc(F)c4)[nH]n3)ncnc2c1	7.76 ± 6.5%
O=C1Cc2c([nH]c3ccc([N+](=O)[O-])cc23)-c2ccccc2N1 [Alsterpaullone]	100%
CCCCCCCCCCCCCCCCn1cc[n+](Cc2ccccc2)c1C	100%
Cc1ccc(NC(=O)c2cccc(N(C)C)c2)cc1NC(=O)c1ccc(O)cc1	3.71 ± 3.8%
c1cc(OCCN2CCCCC2)cc(-c2n[nH]c3ccc(-c4nnc[nH]4)cc23)c1	3.37 ± 4.8%
Cn1c(Nc2ccc(C(F)(F)F)cc2)nc2cc(Oc3ccnc(-c4ncc(C(F)(F)F)[nH]4)c3)ccc21	100%
C[C@@H](N)[C@H]1CC[C@H](C(=O)Nc2ccncc2)CC1	15.7 ± 22%
Cc1cc(I)ccc1Nc1c(C(=O)NOCC2CC2)cc(F)c(F)c1F	100%
O=C1NCc2c1c1c3ccccc3[nH]c1c1[nH]c3ccccc3c21	35.8 ± 3.5%
Cn1cncc1[C@@](N)(c1ccc(Cl)cc1)c1ccc2c(c1)c(-c1cccc(Cl)c1)cc(=O)n2C [Tipifarnib]	29.6 ± 27%
NS(=O)(=O)c1ccc(Nc2nc(OCC3CCCCC3)c3[nH]cnc3n2)cc1	0.876 ± 1.2%
CS(=O)(=O)CCNCc1ccc(-c2ccc3ncnc(Nc4ccc(OCc5cccc(F)c5)c(Cl)c4)c3c2)o1 [Lapatinib ditosylate]	100%
Nc1nccc(-c2c(-c3ccc(F)cc3)ncn2C2CCCCC2)n1	75 ± 8.6%
CCN(CC)CCNC(=O)c1ccc2nc(-c3ccccc3)c(-c3ccc(CN4CCC(n5c(=O)[nH]c6ccccc65)CC4)cc3)nc2c1 [Merck-22-6]	100%
O=C1NC(=O)c2c1c(-c1ccccc1)cc1[nH]c3ccc(O)cc3c21	77.75 ± 0.7%
